# gsp agonist: agonists of gsp mutant (McCune-Albright syndrome); gsp mutant cells, cAMP HTRF, 30 min; Potency, µM (top dose mostly 76.9 µM), for the others: at the highest dose activation (cAMP increase), actives largely listed as activators; 0.13% of 340,000 active; AID 624287; active = well fitted activation curve with a large enough effect; inconclusive = small, poorly fitted or top-dose-only effect, or another doubt; inactive = no such curve, though single readings can be large or run the other way; cell line not stated here;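 note: phosphodiesterase inhibitor Ro 20-1724 added with compounds to block cAMP breakdown; nearly all actives have a fitted effect of over 60% in size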
#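 Cells stably selected in G418 were plated at 2000/well, grown 16-24 hr, then given compounds in DMSO with the PDE inhibitor […] (300 uM solution added) for 30 min at 37C; cAMP was read by HTRF.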
# gsp antag: gsp mutant antagonism; 0.4% of 340,000 active; Potency, µM (highest dose often 76.9 µM), for the others: top-dose activity change, negative = inhibition, most hits filed as inhibitors; gsp-mutant cells, cAMP HTRF, 30 min; calls by dose curve; cell line not stated here;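 note: intracellular cAMP measured with PDE inhibitor Ro 20-1724 present during compound exposure; % is set by controls: 0 for no effect and ±100 for the full control effect; nearly all actives have a fitted effect of over 65% in size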
#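 Cells in G418 medium, seeded 16-24 h, 37C; buffer exchange to DPBS + 1 mM CaCl2, 0.5 mM MgCl2, 0.05% BSA; cpds in DMSO + […] (300 uM stock), 30 min 37C; HTRF cAMP detection.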
# MBNL1 CUG block: blocks human MBNL1 binding to CUG repeat RNA | Q9NR56 | TR-FRET MBNL1-His/biotin-(CUG)12 binding, 665/545 ratio | Potency, µM (titrated, usually from 57.5 µM), for the others: at the top dose activity change, negative = inhibition, usual class: inhibitors | 0.036% of 280,000 active; active = well fitted inhibition curve with a large enough effect in the signal ratio, with a control signal flat, not every such curve was filed as active; inconclusive = small, poorly fitted or top-dose-only effect, or effect the other way, or a change in a side signal; inactive = no such curve, though single readings can be large or run the other way; the % refers to the signal ratio; note: % is set by controls: 0 for no effect and ±100 for the full control effect
# Target sequence (Q9NR56 whole entry, looked up): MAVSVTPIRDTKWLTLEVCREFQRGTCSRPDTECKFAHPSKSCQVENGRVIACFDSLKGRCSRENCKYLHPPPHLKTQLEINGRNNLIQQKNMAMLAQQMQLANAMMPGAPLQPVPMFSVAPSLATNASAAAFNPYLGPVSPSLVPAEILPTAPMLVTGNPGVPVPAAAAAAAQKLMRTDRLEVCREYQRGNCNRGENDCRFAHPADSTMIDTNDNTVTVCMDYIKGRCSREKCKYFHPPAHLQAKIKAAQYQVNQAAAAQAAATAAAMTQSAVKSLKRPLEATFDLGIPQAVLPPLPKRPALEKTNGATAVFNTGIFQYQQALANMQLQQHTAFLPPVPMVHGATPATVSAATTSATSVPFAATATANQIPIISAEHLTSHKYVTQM
#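 Ratiometric TR-FRET (665 over 545 nm, excitation 340 nm) tracks disruption of MBNL1-His/biotin-(CUG)12 complex after 60 min at room temperature, with compounds at 92 nM to 58 uM final.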
# S-ASM inh: inhibitors of human secretory acid sphingomyelinase. P17405. placental ASM, HMU-PC fluorogenic substrate, 60 min. Potency, µM (highest dose often 57.5 µM), for inactives: at the highest dose activity change, negative = inhibition, usual class: inhibitors. 0.006% of 340,000 active. AID 504937; active = well fitted inhibition curve with a large enough effect; inconclusive = small, poorly fitted or top-dose-only effect; inactive = no such curve, though single readings can be large or run the other way
#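 Fluorescence read-out (Ex 386 nm, Em 447 nm) after stopping the reaction at pH 10. Enzyme: ASM from human placenta; substrate HMU-PC0, 9 uM final; 60 min, 37 °C. Compound preincubation 10 min, ambient temperature.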
# Chronic BCR inh: chronic active BCR signaling inhibition | ABC-DLBCL IkBa-CBG/CBR reporter, luminescence ratio, 4 h | Potency, µM (doses to about 46.1 µM), for the others: at the top dose activity change, negative = inhibition, actives largely listed as inhibitors | 0.05% of 340,000 active; active = well fitted inhibition curve with a large enough effect in the signal ratio, with a control signal flat, not every such curve was filed as active; inconclusive = small, poorly fitted or top-dose-only effect, or effect the other way, or a change in a side signal; the % refers to the signal ratio;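 note: plate controls were basal doxycycline-induced cells for no effect and cells given 10 µM MG132 for full effect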
#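 TMD8 ABC-DLBCL cells carrying doxycycline-inducible green luciferase fused to IkappaBalpha plus unfused red luciferase were exposed to compounds (up to 46 uM) for 4 hrs at 37C. Activity came from the overlap-corrected green/red luminescence ratio.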
# * = called active by the depositor; i = inactive; ? = inconclusive; / = not tested or not shown; [ ] = remark or other dose. Sampled rows, rich in hits. Any-hit rate of the full collection: about 0.62%. Potency is the fitted concentration of half-maximal effect.
SMILES,gsp agonist,gsp antag,MBNL1 CUG block,S-ASM inh,Chronic BCR inh
Cc1ccc(C)c(N2CCN(C(=O)CCNC(=O)Cn3ccc4ccccc4c3=O)CC2)c1,?,-17%,-2%,2%,3%
CN(Cc1ccccc1)C(=O)CN1CCN(S(=O)(=O)c2ccc(Cl)c(Cl)c2)CC1,-42%,?,/,3%,13%
CC(=O)Nc1ccc(S(=O)(=O)N2CCC(C(=O)N[C@@H](C)C(=O)NC3CCCC3)CC2)cc1,-38%,50µM*,0%,4%,-2%
COc1ccc(OC)c2c1C(=O)C(Cl)=C(Cl)C2=O,-69%,35µM*,9%,0%,?
CCCN(CC(=O)Nc1ccccc1C)C(=O)COc1c(Cl)cccc1Cl,-4%,1%,/,-1%,0%
O=C1NC[C@H](Cc2ccccc2)N(CC2CCN(CCCCc3ccccc3)CC2)C1=O,/,3%,/,2%,/
CCCCC[C@]12Cc3ccccc3C(O1)C1=C(CC(C)(C)CC1=O)O2,/,/,-5%[11.5 µM],/,0%[9.22 µM]
CCS(=O)(=O)Nc1ccc(C2=NN(C(=O)c3ccccc3)C(c3cccs3)C2)cc1 (stereo not given),6%,28µM*,18%,-9%,?
C[C@@H]1CN([C@@H](C)CO)C(=O)CCCn2cc(nn2)CO[C@H]1CN(C)S(=O)(=O)c1ccc(Cl)cc1,13%,/,/,/,/
COc1cccc(N2CCN(C(=O)c3cc4c(s3)CCCCC4)CC2)c1,14%,-12%,/,-2%,?
O=C(CNC(=O)c1cccc(F)c1)OCc1cc(=O)n2cc(Br)ccc2n1,?,3%,/,1%,?
Cn1c(/C=N/Nc2nc3ccccc3[nH]2)nc2ccccc21,-22%,-9%,15%,-5%,?
COc1cc([N+](=O)[O-])ccc1NC(=O)COC(=O)c1n[nH]c2ccccc12,8%[15.4 µM],40µM*,/,-9%,8%
Cc1ccc(C(=O)Nc2ncc([N+](=O)[O-])s2)cc1,7%,25µM*,?,-3%,?
Cc1nc(=S)c2ccccc2[nH]1,?,8%,?,1%,?
O=C(CNS(=O)(=O)c1ccccc1)NCC(=O)OCc1ccc(Cl)cc1,7.9µM*,0%,-19%,1%,-6%
Cc1cc(-c2c(C)[nH]n(-c3ccc(Cl)cc3)c2=O)n[nH]1,-1%,40µM*,6%,0%,-3%
CCOC(=O)C1CCCN(C(=O)c2cccc(N3C(=O)c4ccccc4C3=O)c2)C1 (stereo not given),19%,-4%,/,2%,-1%
O=C1c2ccccc2C(=O)c2c(/C=C/N3CCCCC3)ccnc21,8.9µM*,-5%,/,-1%,/
Cc1nn(CCC(=O)O)c2nc(-c3cccnc3)cc(C(F)(F)F)c12,-7%,0%,4%,11%,0%
CN(C)c1ccc(-c2nc3cc(N)ccc3o2)cc1,20µM*,12%,60%,i,?
CC(c1ccccc1)N(CCC(c1ccccc1)C1CCOC(C)(C)C1)C(=O)c1ccco1 (stereo not given),-20%,?,?,-9%,?
Cc1cc(N2CCCC2=O)cc(C)c1S(=O)(=O)NCCOc1ccc(C(C)(C)C)cc1,-14%,25µM*,-12%,-15%,13%
COc1ccccc1NS(=O)(=O)c1ccc2ccccc2c1,10%,6%,4%,-1%,-6%
N#Cc1nc(-c2cccc3ccccc23)oc1NCC#CCOC(=O)c1cccs1,/,/,/,/,-27%
SMILES,gsp agonist,gsp antag,MBNL1 CUG block,S-ASM inh,Chronic BCR inh
O=[N+]([O-])c1ccc(-c2cnc(SC(c3ccccc3)c3ccccc3)[nH]2)cc1,-6%[15.4 µM],35µM*,?,-13%,?
CCN(CC)c1ncnc2ccc(Br)cc12,18µM*,1%,5%,0%,-1%
COC(=O)c1c(NS(=O)(=O)c2cccs2)sc2c1CCCC2,-6%,22µM*,2%,0%,1%
O=C1N/C(=N/N=C/c2ccco2)SC1Cc1ccccc1 (stereo not given),-10%,-3%,2%,-1%,-2%
N#CCc1ccc(NC(=O)CSc2nnc(C3CC3)n2C2CC2)cc1,-16%,-4%,/,4%,?
O=C(Nc1ccccn1)c1cc(-c2cccnc2)nc2ccc(Br)cc12,40µM*,13%,32%,-1%,1%
O=C(NNC(=S)NC1CCCCC1)c1sc2ccccc2c1Cl,22%,?,7%,2%,?
CC(C)c1nc(N2CCOCC2)c(C#N)c2c1CCC2,0%,35µM*,2%,5%,-1%
CCSc1ccccc1C(=O)Nc1ccc([N+](=O)[O-])cc1OC,-7%,40µM*,?,-6%,2%
COc1cc2c(cc1NC(=O)C(C)Sc1ccc(NC(C)=O)cc1)oc1ccccc12 (stereo not given),?,20µM*,-3%,-23%,0%
O=C(O)c1ccccc1SCc1cn2cc(Br)ccc2n1,10µM*,26%,16%,-3%,?
COc1ccc(C2=NCC(CSc3nnc(-c4ccc5c(c4)OCO5)o3)S2)cc1 (stereo not given),?,28µM*,2%,-7%,-1%
Cc1ccc(Cn2cc(SCC(=O)Nc3nccs3)c3ccccc32)cc1,3%,5%,-7%,-8%,-4%
O=S(=O)(c1cccc(NC(=S)N2CCN(c3cccc(Cl)c3)CC2)c1)C(F)F,-3%[15.4 µM],32µM*,-12%,-12%,?
COc1nc(-c2ccccc2)c2cc(Br)ccc2n1,13µM*,3%,/,5%,/
CCc1ccccc1NS(=O)(=O)c1ccc(OC)c2ncccc12,0%,28µM*,7%,4%,?
O=C(NC1CCCCCCC1)c1cc(COc2ccc3ncccc3c2)on1,3%[15.4 µM],40µM*,0%,-10%,-1%
COc1ccc(Oc2c(O)c3ccccc3n(C)c2=O)cc1,-3%,32µM*,4%[11.5 µM],2%,0%
N#C/C(=C(/O)c1ccc2c(c1)OCO2)c1nc2cc(C(F)(F)F)ccc2s1,-3%,35µM*,-8%,13%,?
Cc1cc(C)n2nc3nc4c(cc3c2n1)CCCC4,14µM*,19%,24%,i,?
Cc1ccc(C(=O)NCC(=O)OCC(=O)c2ccc(Br)s2)cc1,14µM*,11%,/,5%,16%
COc1ccc(CN(CCC(c2ccc(F)cc2)C2CCOC(C)(C)C2)C(=O)c2ccco2)cc1 (stereo not given),2%[15.4 µM],22µM*,-4%,-12%,?
CN(C(=O)c1ccc(NC(=O)Cc2cccc(NC(=O)C3CCCN(C(=O)C4CCCC4)C3)c2)cc1)C1CCCC1 (stereo not given),/,-6%,/,-3%,4%
Cc1ccc([N+](=O)[O-])cc1N=Nc1c(C)[nH]n(C(N)=S)c1=O,-13%,-11%,?,2%,?
CC(C)(C)OC(=O)NCCCC[C@@H](C(=O)NCCCCCCCCCCC(=O)N1CCN(C(=O)OC(C)(C)C)CC1)n1cc(CCO)nn1,/,?,/,10%,?

# Screening results as filed in PubChem BioAssay.
